In PMC11995724, “Antibiotic target discovery by integrated phenotypic and activity-based profiling of electrophilic fragments” (Cell chemical biology, 2025):
Among all 3,200 compounds or so, about 75 (2%) showed an effect of 50% or more. This is one part of a sample in which strong results are shown more often than they occur.

These compounds were tested on T1, S. aureus MSSA476. Conditions: relative growth, OD600, TSB; 25 µM; inhibitor.
T1 construct: MSSA476
Parameters: species or system S. aureus MSSA476 (TSB) or V. cholerae SAD30 (LB); 384-well bacterial growth screen at 25 uM, OD600 relative to DMSO control

SMILES | % of control remaining
C=CC(=O)N1CCC(n2nc(C)nc2O)CC1 [3-P21, 1-[4-(5-hydroxy-3-methyl-1H-1,2,4-triazol-1-yl)piperidin-1-yl]prop-2-en-1-one] | 126.077%
O=C1C=CC(=O)N1c1ccc(F)c(Cl)c1 [10-D15, 1-(3-chloro-4-fluorophenyl)-2,5-dihydro-1H-pyrrole-2,5-dione] | 109.688%
CC(=O)N1CCc2cc(C(=O)C(C)Cl)ccc21 (stereo not drawn) [10-L22, 1-(1-acetyl-2,3-dihydro-1H-indol-5-yl)-2-chloropropan-1-one] | 124.375%
O=C(CCl)N1c2ccccc2SCC1c1ccccc1 (stereo not drawn) [4-M18, 2-chloro-1-(3-phenyl-3,4-dihydro-2H-1,4-benzothiazin-4-yl)ethan-1-one] | 9.528%
CC1(C)C(=O)Nc2ccc(C(=O)CCl)cc21 [10-N21, 5-(2-chloroacetyl)-3,3-dimethyl-2,3-dihydro-1H-indol-2-one] | 40.3125%
O=C(CCl)c1ccccn1 [10-J03, 2-chloro-1-(pyridin-2-yl)ethan-1-one] | 51.875%
C=CC(=O)NCCc1ccccc1OC [2-O03, N-[2-(2-methoxyphenyl)ethyl]prop-2-enamide] | 95.7354%
Cc1cc(C)n(CCCNC(=O)C(C)Cl)n1 (stereo not drawn) [7-O19, 2-chloro-N-[3-(3,5-dimethyl-1H-pyrazol-1-yl)propyl]propanamide] | 98.2732%
COc1cc(C)c(C=C(C#N)C(=O)Nc2ccc(C)cc2)cc1C(C)C [9-C04, 2-cyano-3-[4-methoxy-2-methyl-5-(propan-2-yl)phenyl]-N-(4-methylphenyl)prop-2-enamide] | 99.176%
Cc1c(C#N)c(NC(=O)CCl)n(Cc2ccco2)c1C [4-D09, 2-chloro-N-{3-cyano-1-[(furan-2-yl)methyl]-4,5-dimethyl-1H-pyrrol-2-yl}acetamide] | 96.0457%
CC(C)Oc1ccccc1C=C(C#N)C(=O)Nc1ccc(Cl)cc1 [9-L20, N-(4-chlorophenyl)-2-cyano-3-[2-(propan-2-yloxy)phenyl]prop-2-enamide] | 108.464%
CN(CC(=O)Nc1ccccc1Cl)C(=O)CCl [4-D05, 2-chloro-N-{[(2-chlorophenyl)carbamoyl]methyl}-N-methylacetamide] | 122.344%
C=CC(=O)N1CCC(C(=O)Nc2ccc(CC)cc2)CC1 [3-J12, N-(4-ethylphenyl)-1-(prop-2-enoyl)piperidine-4-carboxamide] | 97.5185%
O=C(CCl)c1cscn1 [10-L08, 2-chloro-1-(1,3-thiazol-4-yl)ethan-1-one] | 27.8125%
CC(NC(=O)C(C#N)=Cc1cccc(Cl)c1Cl)c1ccccc1 (centres unmarked) [9-N04, 2-cyano-3-(2,3-dichlorophenyl)-N-(1-phenylethyl)prop-2-enamide] | 0.5993%
CNS(=O)(=O)c1cc(NC(=O)CCl)ccc1C [6-M07, 2-chloro-N-[4-methyl-3-(methylsulfamoyl)phenyl]acetamide] | 112.341%
O=C1C=CC(=O)N1c1ccc(OC(F)F)cc1 [10-P11, 1-[4-(difluoromethoxy)phenyl]-2,5-dihydro-1H-pyrrole-2,5-dione] | 110.313%
C=CC(=O)NC12CC3(C)CC(C)(CC(O)(C3)C1)C2 [1-K17, N-(3-hydroxy-5,7-dimethyladamantan-1-yl)prop-2-enamide] | 111.473%
CC(NC(=O)C(C#N)=Cc1ccccc1F)c1ccccc1 (centres unmarked) [8-P16, 2-cyano-3-(2-fluorophenyl)-N-(1-phenylethyl)prop-2-enamide] | 79.0041%
C=CC(=O)N(C)CC(=O)N1CCC2(CC1)CC2c1nnc(C(C)C)o1 (centres unmarked) [2-N22, N-methyl-N-(2-oxo-2-{1-[5-(propan-2-yl)-1,3,4-oxadiazol-2-yl]-6-azaspiro[2.5]octan-6-yl}ethyl)prop-2-enamide] | 98.8686%
Cc1nn(CC(C)C)c(Cl)c1C1CCCN1C(=O)C(C)Cl (stereo not drawn) [7-P19, 2-chloro-1-{2-[5-chloro-3-methyl-1-(2-methylpropyl)-1H-pyrazol-4-yl]pyrrolidin-1-yl}propan-1-one] | 108.32%
Cc1ccc(C=C(C#N)C(=O)Nc2ccccc2C(=O)O)s1 [9-K08, 2-[2-cyano-3-(5-methylthiophen-2-yl)prop-2-enamido]benzoic acid] | 38.0524%
O=C(CCl)NCCS(=O)(=O)N1CCc2ccccc21 [6-H04, 2-chloro-N-[2-(2,3-dihydro-1H-indole-1-sulfonyl)ethyl]acetamide] | 86.0488%
CCN(Cc1ccccc1)C(=O)CCl [6-O21, N-benzyl-2-chloro-N-ethylacetamide] | 79.9024%
CCC(NC(=O)CCl)c1c(C)noc1C (centres unmarked) [7-D03, 2-chloro-N-[1-(3,5-dimethyl-1,2-oxazol-4-yl)propyl]acetamide] | 95.4474%
O=C(CCl)N1N=C(c2ccco2)CC1c1cccc(Cl)c1 (centres unmarked) [5-M17, 2-chloro-1-[5-(3-chlorophenyl)-3-(furan-2-yl)-4,5-dihydro-1H-pyrazol-1-yl]ethan-1-one] | 81.9672%
NS(=O)(=O)c1ccc(CNC(=O)CCl)cc1 [4-P12, 2-chloro-N-[(4-sulfamoylphenyl)methyl]acetamide] | 97.1891%
O=C(O)c1csc(C(=O)CCl)c1 [10-E22, 5-(2-chloroacetyl)thiophene-3-carboxylic acid] | 88.4375%
CC(=O)NCc1ccc(C2CCCN2C(=O)CCl)o1 (centres unmarked) [5-P13, N-({5-[1-(2-chloroacetyl)pyrrolidin-2-yl]furan-2-yl}methyl)acetamide] | 100.182%
